# Test results published in the supplement of paper PMC3334620.
# In all, about 33,000 sequences were measured (“E-score (-0.5 to 0.5)”: median about -0.041, highest 2% from about 0.37 on). Only a selection was taken, and the highest values are over-represented in it overall.
# Target: T1, Ecm22 (UniProt Q05958)
# T1 sequence: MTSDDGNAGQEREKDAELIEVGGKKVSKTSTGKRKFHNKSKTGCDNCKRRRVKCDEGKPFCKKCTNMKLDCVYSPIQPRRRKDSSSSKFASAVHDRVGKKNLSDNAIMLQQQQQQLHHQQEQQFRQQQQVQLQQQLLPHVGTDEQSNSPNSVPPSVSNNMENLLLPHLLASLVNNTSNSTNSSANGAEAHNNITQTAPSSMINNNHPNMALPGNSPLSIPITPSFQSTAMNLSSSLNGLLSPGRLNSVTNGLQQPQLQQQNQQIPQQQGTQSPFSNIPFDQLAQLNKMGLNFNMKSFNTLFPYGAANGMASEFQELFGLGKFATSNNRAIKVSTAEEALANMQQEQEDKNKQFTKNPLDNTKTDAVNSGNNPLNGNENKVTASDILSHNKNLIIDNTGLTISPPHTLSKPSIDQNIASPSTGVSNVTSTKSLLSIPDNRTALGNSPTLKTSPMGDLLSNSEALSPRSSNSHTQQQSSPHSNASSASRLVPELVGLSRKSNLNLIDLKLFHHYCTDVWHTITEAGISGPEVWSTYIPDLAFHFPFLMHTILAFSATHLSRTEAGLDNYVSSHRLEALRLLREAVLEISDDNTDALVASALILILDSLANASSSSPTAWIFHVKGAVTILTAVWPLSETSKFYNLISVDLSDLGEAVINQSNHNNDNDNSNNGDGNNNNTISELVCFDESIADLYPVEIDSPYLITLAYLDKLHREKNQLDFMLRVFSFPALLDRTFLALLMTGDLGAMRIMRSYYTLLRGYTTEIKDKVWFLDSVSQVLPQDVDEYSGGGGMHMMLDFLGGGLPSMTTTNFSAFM
# Assay: PBM E-score (8-mer binding enrichment) (E-score (-0.5 to 0.5)); higher = stronger / more preferred TF binding
# Settings: protein concentration: 200 nM; construct: GST-full length
# Method: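 Universal 'all 10-mer' protein binding microarrays (Agilent AMADID 015681) probed with GST-tagged S. cerevisiae TFs (full-length or DBD) made by in vitro transcription/translation (PURExpress), about 100-200 nM. Bound TF was detected with fluorescent anti-GST. Each ungapped 8-mer (which stands for itself and its reverse complement) is scored by the PBM enrichment score (E-score), a modified Wilcoxon-Mann-Whitney statistic from -0.5 to +0.5, computed with the Universal PBM Analysis Suite. Scale: above 0.35 generally sequence-specific binding.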
row,Sequence,PBM E-score
1,CTATTCGA,0.0817
2,GTCGTTCA,0.448
3,AGCGTACG,0.351
4,ATCATACA,0.0909
5,ACAGCCCT,-0.279
6,CGCACCAC,0.0793
7,ATTAAACC,-0.0934
8,ACGTACGG,0.362
9,CAAAAGGG,-0.181
10,GTACGAGA,0.482
11,CTACGAAA,0.302
12,ATTAACGC,0.122
13,GGCTGAAC,-0.0835
14,CGTGTGTC,0.0878
15,GCGGCTAA,-0.034
16,ACCGTTTG,0.287
17,TTATAGAA,-0.0153
18,GAGAACGC,0.117
19,CTTGTGTC,-0.0755
20,TCCTTAAA,-0.1
21,GAGTACGC,-0.0338
22,CGATCAGC,0.09
23,CCCTGACC,-0.0114
24,ACGAGTCA,0.219
25,CGGTTTTA,0.072

row,Sequence,PBM E-score
1,CTACCCAG,-0.0541
2,ATGTACGG,0.365
3,CACGACGG,0.167
4,GATTCGCA,0.227
5,CTAATGAG,-0.0357
6,ACCGAGCC,0.245
7,GCCTCGTA,0.481
8,TGTATCAA,-0.0485
9,ACGAGAAA,0.375
10,GCATCGGA,0.126
11,AGGAACCG,0.0955
12,AACAACTT,-0.092
13,ACTATACG,0.463
14,AAGAGGTC,-0.207
15,ACCTCTAG,-0.137
16,AAAGATGT,-0.0546
17,TACGAATA,0.43
18,TCAGTCGA,0.0318
19,CACGTTTC,-0.0133
20,ACGTTCCC,0.269
21,TAACCCCA,-0.181
22,AAAAAGGG,-0.092
23,CCTCGCTC,0.372
24,CAGGCACG,-0.112
25,CCGTCTTA,-0.174

row,Sequence,PBM E-score
1,ACTTTAGG,-0.0481
2,GACGATAC,0.127
3,CAGATATC,-0.0887
4,CACTCTCG,0.174
5,ATTCCGAC,-0.0388
6,CTGTCCCA,-0.11
7,CGAGTATC,0.246
8,GCTTGAGA,-0.0858
9,CGAGTACC,0.21
10,CCTTACGC,0.205
11,AGACGGGG,-0.0581
12,TGGACCCA,-0.131
13,TACGACAA,0.455
14,CGCTACGA,0.456
15,GACGAAGA,0.0867
16,CTACGAAC,0.369
17,TCCCCGGA,0.00406
18,ACAGCACC,-0.276
19,ACGACCAC,0.35
20,CATATACG,0.445
21,CAGTACAA,-0.0343
22,GAGCCACA,-0.0887
23,GACGAGGC,0.163
24,AGTCCGAA,0.0505
25,GCAGTGCC,-0.179

row,Sequence,PBM E-score
1,GAGAGCGC,-0.0803
2,CCACGAAA,-0.0672
3,CCTATACC,-0.0658
4,AGTACGTA,0.283
5,CGTATAGC,0.477
6,ACTCATGC,-0.0706
7,GGTAACAC,-0.135
8,AGTACGAC,0.443
9,ACATTCGA,0.0496
10,AGCCCAGG,-0.341
11,AGTCGTGC,-0.0872
12,GCAAACGA,0.433
13,ACATGCCC,-0.0896
14,AAGGACAC,-0.168
15,AGGGAACG,0.465
16,AGAGCGGC,-0.228
17,AATTTCTC,0.0237
18,ACGAGATA,0.346
19,CCGTACAC,0.33
20,AGACGATG,0.00668
21,AGCTCAGG,-0.211
22,CGTACATC,0.353
23,CGCAGTAC,0.174
24,GTCGTTTA,0.491
25,CGCACGAA,0.175

row,Sequence,PBM E-score
1,GGCGTATA,0.359
2,ACGCAACG,0.308
3,CATCGTTC,0.428
4,GACTCGAC,0.0219
5,TTCGAGAA,0.149
6,CTTCGTAA,0.413
7,CACCGTAC,0.4
8,AACGATCT,0.381
9,AACTAACG,0.141
10,ACATTTGA,-0.158
11,CGAAGGAG,0.129
12,GTGTACGA,0.481
13,AAGAAAAC,0.0702
14,GCGTAACA,0.00254
15,AGCGCCGC,-0.188
16,AATATACA,0.104
17,CTACGGTA,0.0823
18,AACGAGTG,0.421
19,CGAGTCAC,0.106
20,AGTACACA,0.18
21,AGTTCGTG,0.189
22,GTACGGCA,0.395
23,GTAAAGCA,0.0968
24,ATACGGTA,0.383
25,CAATACGG,0.0307

row,Sequence,PBM E-score
1,ATCGAGGA,0.115
2,AAGGAACC,0.0815
3,GGTTTATA,0.152
4,CTATACGC,0.403
5,CATACAAG,-0.122
6,GAAAAAGC,-0.00535
7,CGATTCGC,0.221
8,AAGGCGCA,-0.0313
9,ACGTCGTA,0.464
10,CCGGAACG,0.445
11,CGCAACGA,0.448
12,CATGAAAA,0.00915
13,GACCTGAC,-0.172
14,GAGCGGGC,-0.0404
15,AGACGATC,-0.0754
16,ATTTCGTG,0.0706
17,TACGTTCA,0.276
18,ATTCAAGG,-0.157
19,AAGTCGTG,-0.0717
20,AAACCTTA,0.0879
21,AGCAACGG,0.203
22,AAATACGT,0.0932
23,CTTTCGTA,0.428
24,ATATCGTA,0.413
25,TAGGACGA,-0.216

row,Sequence,PBM E-score
1,GCACGGGA,0.0895
2,TATGGGAA,-0.0838
3,CACATACG,0.335
4,GTCTCGAA,-0.00716
5,TCTCTTCA,-0.0952
6,CGCACGTC,0.00508
7,GGAGCACA,-0.107
8,ACGAGGCG,0.431
9,ATTCGCGG,-0.00497
10,CATTACCG,-0.025
11,CCGACCTA,0.0401
12,TACGACTA,0.438
13,TACGATCA,0.443
14,GTATAAAA,0.335
15,CCGTTCGA,0.152
16,CCATCGTC,0.00759
17,AAGGTACG,0.434
18,ACGGTACC,0.206
19,ACCCCCCA,-0.296
20,CAGTTCCA,-0.0209
21,CGTATATA,0.444
22,ACGGAGGA,0.151
23,CCCGTACC,0.446
24,ACGTACGA,0.441
